From PubChem BioAssay AID588675 (Johns Hopkins Ion Channel Center, 2011) come the findings set out here.

Hit rate of the full screen: of about 310,000 compounds, about 1,900 (0.61%) were called active.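 Rule for the calls: active = plate-corrected calcium response at least 3 library SD above typical, normal starting fluorescence, not activating the receptor alone; inactive = the rest.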 The entries come from a sample that favours actives as a whole.

In this assay the target is Mas-related G-protein coupled receptor member X1 (Homo sapiens) (UniProt Q96LB2). The assay is described as follows: allosteric enhancers of human MrgX1 signaling – HEK293 cells, Fluo-4 calcium flux, primary screen (AID 588675).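 For B-score: peak minus trough fluorescence over baseline measured at the second addition.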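 Note: compound read alongside a low EC10 to EC30 dose of BAM8-22 agonist.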 The note with it: MrgX1-HEK293, Fluo-4 calcium flux, FDSS, at 10 µM; stronger effect = higher value.
Sequence of Mas-related G-protein coupled receptor member X1 (Homo sapiens) (Q96LB2 whole entry, looked up): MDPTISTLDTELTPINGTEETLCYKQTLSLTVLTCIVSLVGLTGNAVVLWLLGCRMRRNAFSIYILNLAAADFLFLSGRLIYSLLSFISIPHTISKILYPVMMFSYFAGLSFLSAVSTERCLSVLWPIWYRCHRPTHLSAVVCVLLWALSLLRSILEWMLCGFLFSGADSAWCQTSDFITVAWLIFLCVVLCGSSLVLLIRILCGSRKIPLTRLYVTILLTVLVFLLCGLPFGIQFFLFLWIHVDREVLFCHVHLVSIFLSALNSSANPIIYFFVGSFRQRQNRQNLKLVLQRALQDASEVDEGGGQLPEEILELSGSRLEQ
`Cc1[nH]n(-c2cccc(Cl)c2)c(=O)c1/C=N/n1c(C)nc2ccccc2c1=O`: the B-score result is “inactive”. Under `COc1ccc(OC)c(/C(C)=N\NC(=O)c2cc3cc(Cl)ccc3n2C)c1` stands 6.86 (active). For `CC1=C(C(=O)Nc2cc(C)ccn2)C(c2cnn(C)c2)C2=C(CC(c3ccccc3)CC2=O)N1` (stereo not given), the B-score result is “inactive”.

Take `COc1ccc(C(=O)NC(=S)NC2CCCCC2)cc1`: the B-score was 7.2 (active). Under `CCn1cc(C(=O)NCC(=O)NC(C)(C)CO)c(=O)c2cc3c(cc21)OCO3` stands “inactive”; under `CC(=O)Nc1ccc(S(=O)(=O)N(C)c2nc3ccccc3nc2Cl)cc1`, “inactive”; under `Nc1nc(C23CC4CC(CC(C4)C2)C3)cs1`, 15.8 (active).

On to `Clc1ccc(Cn2ncc3c(NCc4cccnc4)ncnc32)cc1`, for which the B-score result was “inactive”.

As for `O=C(NNC(=O)c1cc2c(s1)CCCC2)c1ccccc1`, the B-score is 6.55 (active). To `Cc1nccn1CCC1CCCCN1C(=O)CCc1nnc(-c2ccsc2)o1` (stereo not given) belongs “inactive”; to `CC(C)CCn1cnc2c1c(=O)n(CC(=O)NC(N)=O)c(=O)n2Cc1ccccc1`, “inactive”; to `Cc1cc(C)c(S(=O)(=O)N2CCOCC2)cc1C`, “inactive”. To `Oc1c(Br)cc(/C=N/NC(=S)NCC2CCCO2)cc1Br` (stereo not given) belongs 6.64 (active); to `O=C1CCCCN1CCCC(=O)N1CCCC(Nc2ccc(F)cc2)C1` (stereo not given), “inactive”; to `CN(C)CCCCCN(C)Cc1cc2ccccc2o1`, “inactive”.

`S=c1nc(C23CC4CC(CC(C4)C2)C3)nc2sccn12`: the B-score result is “inactive”. To `CCCCOP(=O)(c1ccc(N(C)C)cc1)C(O)c1cc(OC)ccc1OC` (stereo not given) belongs “inactive”; to `COc1cc(OC)nc(N/N=C(\c2ccccc2)c2ccncc2)n1`, 9.14 (active).

On to `Cc1c(C(=O)N(C)CCc2cnn(C)c2)oc2c(F)cccc12`, for which the B-score result is “inactive”. `COc1ccccc1CCNS(=O)(=O)c1cn(C)nc1C`: the B-score result was “inactive”. Under `Cc1nc2sccn2c(=O)c1S(=O)(=O)NCCc1ccccc1` stands “inactive”. To `CCOc1ncccc1C(=O)NNC(=O)c1cccc(S(=O)(=O)Nc2ccccc2OC)c1` belongs 7.54 (active); to `CC(C)c1ccc(Nc2nnc(SCC(=O)c3nnc(-c4ccccc4)o3)s2)cc1`, “inactive”; to `CCN(CC(=O)Nc1ccccc1OC)C(=O)Cn1cnc2ccccc2c1=O`, “inactive”. As for `Cc1ccnc(NC(=O)C(C)N2C(=O)c3ccccc3C2=O)c1` (stereo not given), the B-score is 7.9 (active). Turning to `CC(=O)N1c2ccc(S(=O)(=O)N3CCCC(C(=O)Nc4cccc(F)c4)C3)cc2CC1C` (stereo not given), the B-score entry is “inactive”. Under `S=C(NCCc1ccccc1)NCC1CCCO1` (stereo not given) stands “inactive”; under `CC(=O)c1ccc(N=C2SCCCN2C(=O)C2CCCCC2)cc1`, “inactive”; under `CC1CCN(c2ccc(-c3ccc(NC(=O)c4ccco4)cc3)nn2)CC1`, “inactive”. Under `COCc1[nH][nH]c(=O)c1C=Nc1ccc(F)cc1F` stands “inactive”; under `COc1ccc(OC)c(Nc2nc3ccccc3n3cnnc23)c1`, 9.87 (active). Under `CC(=O)N1N=C(c2ccccc2)OC1c1cccnc1` (stereo not given) stands “inactive”; under `CCC1(CC)Cc2ccccc2-c2nc3ccccc3c(=O)n21`, “inactive”; under `CSc1ccc(CN2C(=O)NC3(CCCCCC3)C2=O)cc1`, “inactive”.

For `COCCNC(=O)C1CCN(S(=O)(=O)c2ccc3c(c2)OCCO3)CC1`, the B-score was 24.9 (active).

As to `CC(C)(Oc1ccc(C2CC2(Cl)Cl)cc1)C(=O)O` (stereo not given), the B-score entry is “inactive”. Under `COc1ccc(OC)c2sc(NC(=O)C3COc4ccccc4O3)nc12` (stereo not given) stands “inactive”. On to `COc1cccc(CN(C)CC(O)COC(c2ccccc2)c2ccccc2C)c1` (stereo not given), for which the B-score entry was “inactive”. For `Cc1nc2ccccc2cc1OCc1ccc(F)cc1`, the B-score was 11.8 (active). `O=C(Nc1ccccc1N1CCCCC1)c1ccc2nccnc2c1`: the B-score was 7.2 (active). To `CCC1=NN2C(=N)/C(=C/c3cc(C)n(-c4ccccc4)c3C)C(=O)N=C2S1` belongs “inactive”.

Consider `O=C(N/N=C/c1cc2c(cc1Br)OCO2)C1COc2ccccc2O1` (stereo not given), for which the B-score result is “inactive”. With `CC(C)N1C(=S)SC(C)(C)C1n1oc(=O)n(-c2ccc(Cl)c(Cl)c2)c1=O` (stereo not given), the B-score entry was “inactive”. Under `COc1ccc(/C(C)=N/NC(=O)CCC(=O)Nc2ccc(Cl)cc2Cl)c(OC)c1` stands “inactive”; under `CCCNc1c(N)c(=O)c1=O`, “inactive”; under `CC(C(=O)N=Nc1c(O)n(C)c2ccc(Br)cc12)n1cnc2ccccc2c1=O` (stereo not given), “inactive”.

`Fc1ccccc1COc1cccc2cccnc12`: the B-score entry is “inactive”. Under `N#C/C(=C1/CCCN1)c1ccccn1` stands “inactive”; under `COC(=O)c1c(NC(=O)C2CC(C)=C(C)CC2C(=O)O)sc2c1CCCCC2` (stereo not given), “inactive”.

As to `Cc1[nH]n(-c2ccc(Cl)cc2)c(=O)c1/C=N/n1c(C)nc2ccccc2c1=O`, the B-score is 11.4 (active). To `COc1ccc(C(=O)C2CCCN(C(=O)c3cc4nc(C)cc(C)n4n3)C2)cc1F` (stereo not given) belongs “inactive”; to `CCCC1C(=O)N2C(N(C)C)=Nc3ccc(C)cc3N2C1=O` (stereo not given), “inactive”; to `CC(=O)c1ccc(NC(=O)c2ccc(-n3cncn3)c([N+](=O)[O-])c2)cc1`, “inactive”. With `C#CCOCCOCCOCCNc1nc(N2CCN(C(=O)[C@H](CCCCN)n3cc(CCC(=O)O)nn3)CC2)nc(N2CCN(C(=O)[C@H](CCCCN)n3cc(CC(C)O)nn3)CC2)n1` (stereo not given in full), the B-score entry is “inactive”. Regarding `CCOc1ccccc1NS(=O)(=O)c1c[nH]c(C(=O)OC)c1`, the B-score entry was “inactive”. Under `Cc1ccc(S(=O)(=O)NC(=O)COc2ccccc2C)cc1` stands “inactive”; under `COc1cccc(-c2nnc(NC(=O)c3ccc(S(=O)(=O)N(CC(C)C)CC(C)C)cc3)o2)c1`, “inactive”; under `O=C(NC(Cc1ccccc1)C(=O)O)/C(=C\c1ccccc1)NC(=O)c1ccco1` (stereo not given), “inactive”.

With `CC(=O)N1c2ccc(S(=O)(=O)N(C)CC(=O)N(C)Cc3ccccc3)cc2CC1C` (stereo not given), the B-score result is “inactive”. Under `O=C(Cc1ccc(S(=O)(=O)N2CCCC2)s1)NC1CCCCCC1` stands “inactive”. Under `C/C(=N\NC(=O)c1ccoc1C)c1ccccc1O` stands “inactive”. To `O=C(ON=C1CCN(S(=O)(=O)c2ccccc2)CC1)c1ccc(Cl)cc1` belongs “inactive”.

For `CC1(C)C=Cc2c(ccc3c2OC[C@@H](c2ccc(O)cc2O)C3)O1`, the B-score result was “inactive”. To `CC(C)C(=O)Nc1ccc2oc(=O)ccc2c1` belongs “inactive”; to `CCC(C)CCN1CCN=C1N(C)C` (stereo not given), “inactive”. To `COC(=O)C1=C(C)NC2=C(C(=O)c3ccccc32)C1c1ccc(-c2ccc(C(=O)O)cc2)o1` (stereo not given) belongs 16.1 (active); to `CCOC(=O)Cn1c(O)c(N=NC(=O)CNC(=O)Cc2ccccc2)c2ccccc21`, “inactive”; to `CCOc1ccc(OCC)c(NC(=O)CSc2nnc(Cn3cnc4ccccc43)n2C)c1`, “inactive”. As to `O=C(c1ccc(OC2CCN(C/C=C/c3ccc(F)cc3)CC2)cc1)N1CCCCC1`, the B-score result is “inactive”. To `CCOc1cccc2c1OC1(CCCCC1)N1N=C(c3cccnc3)CC21` (stereo not given) belongs “inactive”; to `COc1ccc(C(=O)OCC(=O)NCC2CCCCC2)cc1S(=O)(=O)N1CCCc2ccccc21`, “inactive”; to `COc1ccc(Cl)cc1NC(=O)CCS(=O)(=O)c1ccc(Br)cc1`, “inactive”. Under `CCOC(=O)c1ccc(-c2ccc(C(=O)Nc3cccnc3)o2)cc1` stands “inactive”; under `COc1cc(C(F)(F)F)nc2c(Br)c(C(C)(C)C)nn12`, 10.1 (active). Under `COc1cc(OC)c(-n2cc(-c3ccc(Cl)cc3)[nH]c2=O)cc1Cl` stands “inactive”.

Take `COc1cc(/C=C(\C#N)c2nc3ccccc3[nH]2)ccc1O`: the B-score result is “inactive”.

As to `O=C(Nc1sc2c(c1C(=O)O)CCC2)c1ccccc1F`, the B-score entry was “inactive”.

In the case of `COc1ccc(-c2cc(C(=O)Nc3ccccc3O)c3ccccc3n2)cc1`, the B-score entry was “inactive”.

For `COc1cc(OC)c(-n2c(C)cc(C=O)c2C)cc1Cl`, the B-score is 9.68 (active). Under `Cc1ccc(C(=O)Oc2ccc(C(=S)N3CCOCC3)cc2)cc1` stands “inactive”.

Consider `Cn1c(/C(C#N)=C2/CCCCCN2)nc2ccccc21`, for which the B-score was 8.34 (active).

On to `CC(=O)N1c2ccc(S(=O)(=O)N3CCCC(C(=O)NCc4ccc(Cl)cc4)C3)cc2CC1C` (stereo not given), for which the B-score entry was “inactive”.

Consider `COc1cc(C(=O)NCc2cc3cc(Cl)ccc3n2C)cc(OC)c1OC`, for which the B-score entry was “inactive”. To `O=C(COCc1cc(-c2ccc3c(c2)OCO3)on1)N1CCN(c2cccc(Cl)c2)CC1` belongs “inactive”; to `COc1ccc(Nc2nc(=O)[nH]nc2C)cc1`, “inactive”. Under `COc1ccc(F)c(-c2nc(CN3CCC(c4ccccc4)CC3)c(C)o2)c1` stands “inactive”; under `COc1ccc(C2SCCN2S(=O)(=O)c2ccccc2)cc1OC` (stereo not given), 7.25 (active). Under `COc1ccc(S(=O)(=O)N2CCC(C(=O)N3CCc4ccccc4C3)CC2)cc1OC` stands “inactive”. Take `O=C(C[C@H]1C(=O)N(c2ccc(F)c(F)c2)C[C@@H]1Cc1ccccc1)Nc1ccccc1`: the B-score entry is “inactive”.

Take `COc1cccc(Oc2ccc(N)cc2)c1`: the B-score result is “inactive”.
